# Data as given in PubChem BioAssay (NCI).
# The panel holds about 79,000 compounds, 15% with a hit somewhere; the sample as a whole holds those more often. Values without a mark were called inactive. Activity calls are given as the source filed them. Rule as the data show it: active = growth inhibition above about 70%; inactive = the rest.
# Experiments:
# [1] = NCI Yeast Anticancer Drug Screen. Data for the rad52 strain (AID 147);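 also: 0% = growth of vehicle-treated control cultures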; conditions: S. cerevisiae rad52 mutant growth inhibition, stronger effect = higher value
# Summary of the method: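 DNA repair-defective yeast; compound exposure; growth scored against vehicle controls.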
# [2] = NCI Yeast Anticancer Drug Screen. Data for the wt1 strain (AID 149);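 also: 0% = growth of vehicle-treated wt1 cultures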; conditions: S. cerevisiae wt1 strain (SPY 50644) growth inhibition, stronger effect = higher value
# Summary of the method: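 Yeast wt1 strain exposed to compounds; growth inhibition measured relative to vehicle-treated controls.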
# [3] = NCI Yeast Anticancer Drug Screen. Data for the rad50EPP+ strain (AID 151);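 also: 0% = growth of vehicle-treated control cultures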; conditions: S. cerevisiae rad50 mutant strain, stronger effect = higher value
# Summary of the method: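 rad50EPP+ yeast treated with test compounds. Readout: growth vs vehicle control.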
# [4] = NCI Yeast Anticancer Drug Screen. Data for the mgt1 strain (AID 153); conditions: S. cerevisiae mgt1 mutant growth inhibition, stronger effect = higher value
# Summary of the method: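 Growth inhibition relative to vehicle controls was scored for the mgt1 yeast strain after compound exposure.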
# [5] = NCI Yeast Anticancer Drug Screen. Data for the rad50 strain (AID 155);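 also: 0% = growth of vehicle-only cultures of the same strain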; conditions: S. cerevisiae rad50 strain growth inhibition, stronger effect = higher value
# Summary of the method: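 Yeast carrying a defined DNA repair defect were exposed to test compounds, and growth was compared with vehicle-treated controls to give percent inhibition.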
# [6] = NCI Yeast Anticancer Drug Screen. Data for the mec2-1 strain (AID 157); conditions: S. cerevisiae mec2-1 strain, stronger effect = higher value
# Summary of the method: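 Growth inhibition is read against vehicle-treated controls after compound exposure of the mec2-1 yeast strain, which is defective in DNA damage repair or cell cycle control.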
# [7] = NCI Yeast Anticancer Drug Screen. Data for the sgs1 mgt1 strain (AID 161);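 also: 0% = growth of cultures given vehicle only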; conditions: S. cerevisiae sgs1 mgt1 strain, stronger effect = higher value
# Summary of the method: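 Percent growth inhibition was derived by comparing compound-exposed mutant yeast with vehicle-exposed cultures. The strain carries alterations in DNA damage repair.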
# [8] = NCI Yeast Anticancer Drug Screen. Data for the CLN2oe strain (AID 163);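 also: 0% = growth of vehicle-only control cultures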; conditions: S. cerevisiae CLN2oe strain, stronger effect = higher value
# Summary of the method: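 Compound-treated yeast; growth vs vehicle ctrl = % inhibition. Genetically altered strain (cell-cycle control).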
# [9] = NCI Yeast Anticancer Drug Screen. Data for the cln2 rad14 strain (AID 165);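 also: 0% = growth equal to vehicle treated cultures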; conditions: S. cerevisiae cln2 rad14 strain, stronger effect = higher value
# Summary of the method: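 Growth inhibition, relative to vehicle-treated controls, is the read-out. The test organism is a yeast strain with defined genetic alterations, cln2 rad14.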
# [10] = NCI Yeast Anticancer Drug Screen. Data for the bub3 strain (AID 167); conditions: S. cerevisiae bub3 mutant strain, stronger effect = higher value
# Summary of the method: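 Compounds were applied to a genetically altered yeast strain carrying a cell-cycle control defect. Growth inhibition was scored against vehicle-treated controls.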
# [11] = NCI Yeast Anticancer Drug Screen. Data for the wt2 strain (AID 169);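 also: 0% = growth of vehicle-treated yeast cultures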; conditions: S. cerevisiae wt2 strain growth inhibition, stronger effect = higher value
# Summary of the method: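 Compound exposure of yeast; growth compared with vehicle controls; inhibition reported.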
# [12] = NCI Yeast Anticancer Drug Screen. Data for the mlh1 strain (AID 171);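 also: 0% = growth of vehicle-treated control cultures of the same strain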; conditions: S. cerevisiae mlh1 strain growth inhibition, stronger effect = higher value
# Summary of the method: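 Compounds are applied to a genetically altered yeast strain, and its growth is compared with that of vehicle-treated cultures to give percent inhibition.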
# [13] = NCI Yeast Anticancer Drug Screen. Data for the sgs1 strain (AID 173);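 also: 0% = growth of vehicle-only control cultures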; conditions: S. cerevisiae sgs1 mutant, stronger effect = higher value
# Summary of the method: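 Compounds applied to genetically altered yeast; growth compared with vehicle-treated cultures to give % inhibition.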
# [14] = NCI Yeast Anticancer Drug Screen. Data for the mlh1 rad18 strain (AID 175); conditions: S. cerevisiae mlh1 rad18 strain growth inhibition, stronger effect = higher value
# Summary of the method: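 Cells of a genetically altered yeast strain, deficient in DNA damage repair, were treated with compound. Their growth was then compared with that of vehicle-treated cultures to give inhibition.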
# [15] = NCI Yeast Anticancer Drug Screen. Data for the rad18 strain (AID 177); conditions: S. cerevisiae rad18 mutant growth inhibition, stronger effect = higher value
# Summary of the method: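 Compounds are applied to a repair-deficient yeast strain, and growth is compared with that of vehicle-treated cultures to give percent inhibition.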
# [16] = NCI Yeast Anticancer Drug Screen. Data for the rad14 strain (AID 159);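 also: 0% = growth of vehicle-treated control cultures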; conditions: S. cerevisiae rad14 strain growth inhibition, stronger effect = higher value
# Summary of the method: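 Yeast cells carrying a defined DNA-repair defect were exposed to compounds, and growth inhibition was calculated relative to vehicle-treated control cultures.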
# [17] = at 5.0 µM (retest, dose inferred, filed as 0.5)
# [18] = at 50.0 µM (retest, dose inferred, filed as 5.0)
smiles,measurement,setting,value
Cc1ccc(NCCNCCO)c2c(=O)c3cc(O)ccc3sc12,growth inhibition,[1]; at 1.2 µM,-5%
same,growth inhibition,[1]; at 3.7 µM,12%
same,growth inhibition,[1]; at 11.0 µM,30%
same,growth inhibition,[1]; at 33.0 µM,90% (active)
same,growth inhibition,[1]; at 100.0 µM,93% (active)
same,growth inhibition,[2]; at 1.2 µM,10%
same,growth inhibition,[2]; at 3.7 µM,-9%
same,growth inhibition,[2]; at 11.0 µM,-5%
same,growth inhibition,[2]; at 33.0 µM,-1%
same,growth inhibition,[2]; at 100.0 µM,18%
same,growth inhibition,[3]; at 1.2 µM,12%
same,growth inhibition,[3]; at 3.7 µM,22%
same,growth inhibition,[3]; at 11.0 µM,25%
same,growth inhibition,[3]; at 33.0 µM,36%
same,growth inhibition,[3]; at 100.0 µM,51%
same,growth inhibition,[4]; at 1.2 µM,-10%
same,growth inhibition,[4]; at 3.7 µM,1%
same,growth inhibition,[4]; at 11.0 µM,-11%
same,growth inhibition,[4]; at 33.0 µM,-1%
same,growth inhibition,[4]; at 100.0 µM,90% (active)
same,growth inhibition,[5]; at 1.2 µM,4%
same,growth inhibition,[5]; at 3.7 µM,4%
same,growth inhibition,[5]; [17],49%
same,growth inhibition,[5]; at 11.0 µM,28%
same,growth inhibition,[5]; at 33.0 µM,93% (active)
same,growth inhibition,[5]; [18],99% (active)
same,growth inhibition,[5]; at 50.0 µM,80.8% (active)
same,growth inhibition,[5]; at 100.0 µM,95% (active)
same,growth inhibition,[6]; at 1.2 µM,5%
same,growth inhibition,[6]; at 3.7 µM,-13%
same,growth inhibition,[6]; [17],21%
same,growth inhibition,[6]; at 11.0 µM,-11%
same,growth inhibition,[6]; at 33.0 µM,-10%
same,growth inhibition,[6]; [18],99% (active)
same,growth inhibition,[6]; at 50.0 µM,71.8% (active)
same,growth inhibition,[6]; at 100.0 µM,58%
same,growth inhibition,[7]; [17],8%
same,growth inhibition,[7]; [18],99% (active)
same,growth inhibition,[7]; at 50.0 µM,89.2% (active)
same,growth inhibition,[8]; at 1.2 µM,6%
same,growth inhibition,[8]; at 3.7 µM,14%
same,growth inhibition,[8]; at 11.0 µM,24%
same,growth inhibition,[8]; at 33.0 µM,23%
same,growth inhibition,[8]; at 100.0 µM,96% (active)
same,growth inhibition,[9]; [17],17%
same,growth inhibition,[9]; [18],100% (active)
same,growth inhibition,[9]; at 50.0 µM,88.9% (active)
same,growth inhibition,[10]; at 1.2 µM,-24%
same,growth inhibition,[10]; at 3.7 µM,0%
same,growth inhibition,[10]; [17],18%
same,growth inhibition,[10]; at 11.0 µM,0%
same,growth inhibition,[10]; at 33.0 µM,-2%
same,growth inhibition,[10]; [18],99% (active)
same,growth inhibition,[10]; at 50.0 µM,89.2% (active)
same,growth inhibition,[10]; at 100.0 µM,96% (active)
same,growth inhibition,[11]; at 1.2 µM,10%
same,growth inhibition,[11]; at 3.7 µM,3%
same,growth inhibition,[11]; at 11.0 µM,4%
same,growth inhibition,[11]; at 33.0 µM,63%
same,growth inhibition,[11]; at 100.0 µM,24%
same,growth inhibition,[12]; at 1.2 µM,-20%
same,growth inhibition,[12]; at 3.7 µM,-8%
same,growth inhibition,[12]; at 11.0 µM,-18%
same,growth inhibition,[12]; at 33.0 µM,-10%
same,growth inhibition,[12]; at 100.0 µM,93% (active)
same,growth inhibition,[13]; at 1.2 µM,15%
same,growth inhibition,[13]; at 3.7 µM,35%
same,growth inhibition,[13]; at 11.0 µM,43%
same,growth inhibition,[13]; at 33.0 µM,48%
same,growth inhibition,[13]; at 100.0 µM,91% (active)
same,growth inhibition,[14]; [17],13%
same,growth inhibition,[14]; [18],99% (active)
same,growth inhibition,[14]; at 50.0 µM,81.7% (active)
same,growth inhibition,[15]; at 1.2 µM,-35%
same,growth inhibition,[15]; at 3.7 µM,-30%
same,growth inhibition,[15]; at 11.0 µM,-27%
same,growth inhibition,[15]; at 33.0 µM,-5%
same,growth inhibition,[15]; at 100.0 µM,93% (active)
CC(NCCN(C)C)C1CCC2C3CCc4cc(O)ccc4C3CCC12C (stereo unspecified),growth inhibition,[1]; at 1.2 µM,6%
same,growth inhibition,[1]; at 3.7 µM,16%
same,growth inhibition,[1]; at 11.0 µM,57%
same,growth inhibition,[1]; at 33.0 µM,93% (active)
same,growth inhibition,[1]; at 100.0 µM,95% (active)
same,growth inhibition,[2]; at 1.2 µM,-4%
same,growth inhibition,[2]; at 3.7 µM,-1%
same,growth inhibition,[2]; at 11.0 µM,7%
same,growth inhibition,[2]; at 33.0 µM,43%
same,growth inhibition,[2]; at 100.0 µM,97% (active)
same,growth inhibition,[3]; at 1.2 µM,26%
same,growth inhibition,[3]; at 3.7 µM,41%
same,growth inhibition,[3]; at 11.0 µM,66%
same,growth inhibition,[3]; at 33.0 µM,90% (active)
same,growth inhibition,[3]; at 100.0 µM,96% (active)
same,growth inhibition,[4]; at 1.2 µM,0%
same,growth inhibition,[4]; at 3.7 µM,1%
same,growth inhibition,[4]; at 11.0 µM,13%
same,growth inhibition,[4]; at 33.0 µM,75% (active)
same,growth inhibition,[4]; at 100.0 µM,97% (active)
same,growth inhibition,[5]; at 1.2 µM,14%
same,growth inhibition,[5]; at 3.7 µM,19%
same,growth inhibition,[5]; [17],-10%
same,growth inhibition,[5]; at 11.0 µM,57%
same,growth inhibition,[5]; at 33.0 µM,92% (active)
same,growth inhibition,[5]; [18],55%
same,growth inhibition,[5]; at 50.0 µM,81% (active)
same,growth inhibition,[5]; at 100.0 µM,93% (active)
same,growth inhibition,[6]; at 1.2 µM,2%
same,growth inhibition,[6]; at 3.7 µM,5%
same,growth inhibition,[6]; [17],2%
same,growth inhibition,[6]; at 11.0 µM,14%
same,growth inhibition,[6]; at 33.0 µM,68%
same,growth inhibition,[6]; [18],49%
same,growth inhibition,[6]; at 50.0 µM,61.2%
same,growth inhibition,[6]; at 100.0 µM,97% (active)
same,growth inhibition,[16]; at 1.2 µM,3%
same,growth inhibition,[16]; at 3.7 µM,4%
same,growth inhibition,[16]; at 11.0 µM,13%
same,growth inhibition,[16]; at 33.0 µM,65%
same,growth inhibition,[16]; at 100.0 µM,98% (active)
same,growth inhibition,[7]; [17],7%
same,growth inhibition,[7]; [18],47%
same,growth inhibition,[7]; at 50.0 µM,91.2% (active)
same,growth inhibition,[9]; [17],35%
same,growth inhibition,[9]; [18],29%
same,growth inhibition,[9]; at 50.0 µM,41.7%
same,growth inhibition,[10]; at 1.2 µM,6%
same,growth inhibition,[10]; at 3.7 µM,11%
same,growth inhibition,[10]; [17],-4%
same,growth inhibition,[10]; at 11.0 µM,33%
same,growth inhibition,[10]; at 33.0 µM,76% (active)
same,growth inhibition,[10]; [18],44%
same,growth inhibition,[10]; at 50.0 µM,63.1%
same,growth inhibition,[10]; at 100.0 µM,94% (active)
same,growth inhibition,[11]; at 1.2 µM,-1%
same,growth inhibition,[11]; at 3.7 µM,0%
same,growth inhibition,[11]; at 11.0 µM,15%
same,growth inhibition,[11]; at 33.0 µM,84% (active)
same,growth inhibition,[11]; at 100.0 µM,97% (active)
same,growth inhibition,[12]; at 1.2 µM,4%
same,growth inhibition,[12]; at 3.7 µM,4%
same,growth inhibition,[12]; at 11.0 µM,26%
same,growth inhibition,[12]; at 33.0 µM,78% (active)
same,growth inhibition,[12]; at 100.0 µM,97% (active)
same,growth inhibition,[13]; at 1.2 µM,3%
same,growth inhibition,[13]; at 3.7 µM,9%
same,growth inhibition,[13]; at 11.0 µM,42%
same,growth inhibition,[13]; at 33.0 µM,87% (active)
same,growth inhibition,[13]; at 100.0 µM,96% (active)
same,growth inhibition,[14]; [17],4%
same,growth inhibition,[14]; [18],59%
same,growth inhibition,[14]; at 50.0 µM,82.4% (active)
same,growth inhibition,[15]; at 1.2 µM,22%
same,growth inhibition,[15]; at 3.7 µM,20%
same,growth inhibition,[15]; at 11.0 µM,52%
same,growth inhibition,[15]; at 33.0 µM,91% (active)
same,growth inhibition,[15]; at 100.0 µM,95% (active)
